Among the data in PubChem BioAssay (NCI) are growth inhibition values, retold here.

Test [1] in a line: NCI Yeast Anticancer Drug Screen. Data for the rad50 strain (AID 155).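 Note: 0% = growth of vehicle-only cultures of the same strain.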 The following applies: S. cerevisiae rad50 strain growth inhibition, stronger effect = higher value. The essentials: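 Growth of the mutant yeast was measured after compound exposure and referenced to vehicle-treated cultures.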
A short description of test [2]: NCI Yeast Anticancer Drug Screen. Data for the mec2-1 strain (AID 157). The following applies: S. cerevisiae mec2-1 strain, stronger effect = higher value. The essentials: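 Readout is yeast growth inhibition, normalised to vehicle-treated controls, in the mec2-1 strain exposed to compound.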
A short description of test [3]: NCI Yeast Anticancer Drug Screen. Data for the sgs1 mgt1 strain (AID 161).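 Note: 0% = growth of cultures given vehicle only.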 The following applies: S. cerevisiae sgs1 mgt1 strain, stronger effect = higher value. The essentials: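 Yeast cells carrying a defined DNA-repair defect were exposed to test compounds. Growth inhibition was measured relative to vehicle-treated controls.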
A short description of test [4]: NCI Yeast Anticancer Drug Screen. Data for the cln2 rad14 strain (AID 165).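 Note: 0% = growth equal to vehicle treated cultures.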 The following applies: S. cerevisiae cln2 rad14 strain, stronger effect = higher value. The essentials: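 Relative to vehicle controls, growth inhibition of compound-treated cln2 rad14 yeast was recorded.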
The nature of test [5]: NCI Yeast Anticancer Drug Screen. Data for the bub3 strain (AID 167). The following applies: S. cerevisiae bub3 mutant strain, stronger effect = higher value. The essentials: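 Whole-cell yeast assay. The mutant strain was incubated with compounds, and growth inhibition was determined by comparison with vehicle-treated cells.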
A short description of test [6]: NCI Yeast Anticancer Drug Screen. Data for the mlh1 rad18 strain (AID 175). The following applies: S. cerevisiae mlh1 rad18 strain growth inhibition, stronger effect = higher value. The essentials:
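Test agents were incubated with a yeast strain of defined genotype (DNA damage repair defect). Inhibition of growth was derived by comparison with vehicle-exposed cultures.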

Setting [7] is: at 5.0 µM (retest, dose inferred, filed as 0.5).
Setting [8] is: at 50.0 µM (retest, dose inferred, filed as 5.0).

The structures appear in SMILES notation. This is part of a sample that, as a whole, favours compounds with a hit. Of some 79,000 tested, about 15% had one in any assay. A number with no mark means an inactive call. Active and inactive are the calls of the source. Cut-off read from the data, not from the text of the source: active = growth inhibition above about 70%; inactive = the rest.

On to `C1CCC(CCCc2nn[nH]n2)CC1`, for which the growth inhibition in test [1] (setting [7]) was 20%; in test [1] (setting [8]), 53%; in test [2] (setting [7]), -1%; in test [2] (setting [8]), 64%; in test [3] (setting [7]), -2%; in test [3] (setting [8]) it was 51%. The growth inhibition was 1% in test [4] (setting [7]); 44% in test [4] (setting [8]); 1% in test [5] (setting [7]); 78% (active) in test [5] (setting [8]); 13% in test [6] (setting [7]); 61% in test [6] (setting [8]).
For `CCC(=O)c1ccc([N+](=O)[O-])o1`, the growth inhibition in test [1] (setting [7]) was 12%; in test [1] (setting [8]), 97% (active); in test [2] (setting [7]), 5%; in test [2] (setting [8]) it was 99% (active); in test [3] (setting [7]), 13%; in test [3] (setting [8]), 100% (active). Besides, the growth inhibition was -6% in test [4] (setting [7]); 99% (active) in test [4] (setting [8]); 13% in test [5] (setting [7]); 100% (active) in test [5] (setting [8]); 3% in test [6] (setting [7]); 98% (active) in test [6] (setting [8]).
Consider `S=C(SSC(=S)N1CCOCC1)N1CCOCC1`, for which the growth inhibition in test [1] (setting [7]) was 97% (active); in test [1] (setting [8]) it was 99% (active); in test [1] (at 50.0 µM), 99.3% (active); in test [2] (setting [7]), 99% (active); in test [2] (setting [8]), 100% (active); in test [2] (at 50.0 µM), 99.6% (active). The growth inhibition in test [4] (setting [7]) is 61%; in test [4] (setting [8]) it was 99% (active); in test [4] (at 50.0 µM) it was 99% (active); in test [5] (setting [7]), 98% (active); in test [5] (setting [8]), 99% (active); in test [5] (at 50.0 µM), 99.5% (active). Also, the growth inhibition is 98% (active) in test [6] (setting [7]), 99% (active) in test [6] (setting [8]) and 99.5% (active) in test [6] (at 50.0 µM).
For `O=C(CBr)C(Br)C(Br)c1ccccc1` (stereo unspecified), the growth inhibition in test [1] (setting [7]) is 98% (active); in test [1] (setting [8]), 99% (active); in test [2] (setting [7]), 99% (active); in test [2] (setting [8]), 100% (active); in test [3] (setting [7]), 100% (active); in test [3] (setting [8]), 98% (active). Also, the growth inhibition in test [4] (setting [7]) is 99% (active); in test [4] (setting [8]), 99% (active); in test [5] (setting [7]), 100% (active); in test [5] (setting [8]), 100% (active); in test [6] (setting [7]) it was 92% (active); in test [6] (setting [8]), 99% (active).
In the case of `COc1ccc2nc3c4c(nccc4c2c1)-c1ncccc1C3=O`, the growth inhibition is 93% (active) in test [1] (setting [7]); 97% (active) in test [1] (setting [8]); 89.2% (active) in test [1] (at 50.0 µM); 61% in test [4] (setting [7]); 97% (active) in test [4] (setting [8]); 90.6% (active) in test [4] (at 50.0 µM). In addition, the growth inhibition in test [5] (setting [7]) was 58%; in test [5] (setting [8]), 96% (active); in test [5] (at 50.0 µM), 89.5% (active); in test [6] (setting [7]), 93% (active); in test [6] (setting [8]), 97% (active); in test [6] (at 50.0 µM), -43%.
Regarding `COc1cccc(NC(=O)C(C#N)=C(SC)SC)c1`, the growth inhibition in test [1] (setting [7]) is 30%; in test [1] (setting [8]), 96% (active); in test [2] (setting [7]), 25%; in test [2] (setting [8]), 92% (active); in test [3] (setting [7]) it was 49%; in test [3] (setting [8]) it was 95% (active). The growth inhibition in test [3] (at 50.0 µM) was 91.2% (active); in test [4] (setting [7]) it was 34%; in test [4] (setting [8]), 41%; in test [4] (at 50.0 µM) it was 43%; in test [5] (setting [7]), 42%; in test [5] (setting [8]) it was 95% (active). In addition, the growth inhibition in test [5] (at 50.0 µM) was 91.2% (active); in test [6] (setting [7]) it was 23%; in test [6] (setting [8]), 59%; in test [6] (at 50.0 µM), 90% (active).
As for `CNc1ncnc2nc(C)[nH]c12`, the growth inhibition was 0% in test [1] (setting [7]); 20% in test [1] (setting [8]); -3% in test [2] (setting [7]); 3% in test [2] (setting [8]); 0% in test [3] (setting [7]); 16% in test [3] (setting [8]). For the same compound, the growth inhibition is 2% in test [4] (setting [7]); -4% in test [4] (setting [8]); 1% in test [5] (setting [7]); 2% in test [5] (setting [8]); -13% in test [6] (setting [7]); 16% in test [6] (setting [8]).
`CCCCC(=O)c1ccc([N+](=O)[O-])o1`: the growth inhibition was 39% in test [1] (setting [7]); 98% (active) in test [1] (setting [8]); 19% in test [2] (setting [7]); 99% (active) in test [2] (setting [8]); 26% in test [3] (setting [7]); 100% (active) in test [3] (setting [8]). The growth inhibition in test [4] (setting [7]) is 18%; in test [4] (setting [8]) it was 99% (active); in test [5] (setting [7]), 45%; in test [5] (setting [8]), 100% (active); in test [6] (setting [7]), 36%; in test [6] (setting [8]) it was 99% (active).
On to `CC(C)(C)c1cc([N+](=O)[O-])c(O)c([N+](=O)[O-])c1`, for which the growth inhibition is 36% in test [1] (setting [7]); 89% (active) in test [1] (setting [8]); 11% in test [2] (setting [7]); 54% in test [2] (setting [8]); 15% in test [3] (setting [7]); 74% (active) in test [3] (setting [8]). Also, the growth inhibition in test [4] (setting [7]) was 22%; in test [4] (setting [8]) it was 46%; in test [5] (setting [7]), 18%; in test [5] (setting [8]), 74% (active); in test [6] (setting [7]), 2%; in test [6] (setting [8]), 81% (active).
`CC(=O)c1ccc2c(c1)sc1cc(C(C)=O)ccc12`: the growth inhibition was 30% in test [1] (setting [7]); 98% (active) in test [1] (setting [8]); 15% in test [2] (setting [7]); 98% (active) in test [2] (setting [8]); 8% in test [3] (setting [7]); 99% (active) in test [3] (setting [8]). Further, the growth inhibition is 9% in test [4] (setting [7]); 97% (active) in test [4] (setting [8]); 15% in test [5] (setting [7]); 99% (active) in test [5] (setting [8]); 23% in test [6] (setting [7]); 98% (active) in test [6] (setting [8]).
As for `Oc1ccc(Cc2cccc(Cl)c2)c(O)c1`, the growth inhibition was -1% in test [1] (setting [7]); 92% (active) in test [1] (setting [8]); -7% in test [2] (setting [7]); 96% (active) in test [2] (setting [8]); -4% in test [3] (setting [7]); 97% (active) in test [3] (setting [8]). In addition, the growth inhibition in test [4] (setting [7]) is 4%; in test [4] (setting [8]), 98% (active); in test [5] (setting [7]), 0%; in test [5] (setting [8]), 92% (active); in test [6] (setting [7]), -3%; in test [6] (setting [8]), 90% (active).
`O=c1c2ccccc2ncn1O`: the growth inhibition was -1% in test [1] (setting [7]); 93% (active) in test [1] (setting [8]); 1% in test [2] (setting [7]); 54% in test [2] (setting [8]); 8% in test [3] (setting [7]); 98% (active) in test [3] (setting [8]). Besides, the growth inhibition in test [4] (setting [7]) was 10%; in test [4] (setting [8]) it was 21%; in test [5] (setting [7]) it was 5%; in test [5] (setting [8]), 89% (active); in test [6] (setting [7]), -12%; in test [6] (setting [8]), 81% (active).
